# Screen size: about 52,000 compounds; about 4,300 (8.3%) were called active. This is one part of a sample in which actives are shown more often than they occur. Rule as the data show it: active = survival mostly below about 52% (no sharp cut-off); inactive = mostly above about 56%.
# Test system: DeltatarO mutant
# Assay: S. aureus survival, RN4220 and DeltatarO strains – OD600, teichoic acid synthesis inhibitors, primary screen (AID 463173)
# Details: S. aureus RN4220 wild type/DeltatarO growth, OD600, 18 h, hits give low values, screened at 18.75 µg/mL (by protocol)
row,SMILES,survival
1,CC1CCN(c2oc(-c3cccs3)nc2S(=O)(=O)c2ccc(Cl)cc2)CC1,17% (active)
2,Cc1cccc(-c2noc(CNC(=O)c3ccco3)n2)c1,83% (inactive)
3,CC1CCN(S(=O)(=O)c2ccc(NC(=O)Nc3ccccc3)cc2)CC1,9% (active)
4,COc1ccc(Cl)cc1NC(=O)CSc1nnc(C)n2c1cc1sccc12,68% (inactive)
5,COc1ccc(N2CCN(C(=O)c3cc4c(=O)oc5ccc(C)cc5c4s3)CC2)cc1,111% (inactive)
6,COc1cccc(-c2noc(COc3ccccc3Cl)n2)c1,81% (inactive)
7,Cc1ccccc1S(=O)(=O)Cc1ccc(C(=O)NCc2ccccc2Cl)o1,56% (inactive)
8,Cc1ccc(-n2ncc(C(=O)N3CCN(C4CCCCC4)CC3)c2C2CCN(C(=O)OC(C)(C)C)CC2)cc1,82% (inactive)
9,Cc1cccc(NC(=O)c2c(NC(=O)c3ccco3)sc3c2CCC(C)C3)c1 (stereo unspecified),53% (inactive)
10,COc1ccc(CNC(=O)C2=C(C)C(=O)OC23CCCCC3)cc1,82% (inactive)
11,COc1ccc(Cn2c(CCC(=O)NCc3cccc(Cl)c3)nc3cccnc32)cc1,129% (inactive)
12,COc1cc(C(=O)N2CCN(c3ccc(Nc4ccccc4)nn3)CC2)cc(OC)c1OC,80% (inactive)
13,COc1ccc(N(C)C(=O)c2cn(C3CCCCC3)c(=O)c3c2c2ccccc2n3C)cc1,67% (inactive)
14,CC(C)OCC(O)Cn1c2ccccc2c2ccccc21 (stereo unspecified),80% (inactive)
15,CCOC(=O)C1=C(CN2CCN(c3ccc(C)cc3C)CC2)NC(=O)NC1c1ccc(OC)cc1 (stereo unspecified),97% (inactive)
16,Cc1ccc(NC(=O)CCN2CCN(CCO)CC2)cc1C,54% (inactive)
17,CN(CCCNC(=O)c1cc2c(Cl)nc3ccccc3c2s1)Cc1ccccc1,55% (inactive)
18,COc1ccc(-c2cc3nc(-c4ccc(C)cc4)cc(C(F)(F)F)n3n2)cc1,135% (inactive)
19,CCOC(=O)c1ccc(NC(=O)Cn2c(=O)cc(C(F)(F)F)c3c(C)nn(C)c32)cc1,95% (inactive)
20,CCOC(=O)c1ccc(CN(Cc2ccccc2C)S(=O)(=O)c2ccc(F)c(C)c2)cc1,80% (inactive)
21,O=C(Nc1ccccc1)c1cc2c(-c3ccccc3)nn(-c3ccccc3)c2s1,44% (active)

row,SMILES,survival
1,Cc1c(C(=O)Nc2ccccc2)sc2nc(-c3cc4cc(Cl)ccc4oc3=O)[nH]c(=O)c12,45% (active)
2,COc1cccc(C(=O)Nc2ccc3nc(SCC(=O)N4CCc5ccccc54)sc3c2)c1,59% (inactive)
3,CS(=O)(=O)N1CCc2cc(C(=O)Nc3ccc(C(F)(F)F)cc3)ccc21,76% (inactive)
4,Cc1ccc(C)c(NS(=O)(=O)c2cc3c(cc2Cl)NC(=O)CO3)c1,85% (inactive)
5,Cc1cccc(NC(=O)c2ccc(N(Cc3ccccc3)S(C)(=O)=O)cc2)c1,48% (active)
6,Cc1c(C(=O)NCc2ccc(Cl)cc2)sc2nc3n(c(=O)c12)CCC3,102% (inactive)
7,CCCNC(=O)c1cnc2c(-c3ccc(OCC)c(OCC)c3)c(C)nn2c1-c1ccccc1,92% (inactive)
8,Cc1ccc(NS(=O)(=O)c2ccc3c4c(cccc24)C(=O)N3)c(C)c1,58% (inactive)
9,S=c1oc(-c2ccccc2)nn1CNc1ccccc1,83% (inactive)
10,Cc1cc(=O)n(CC(=O)NC(C)c2ccccc2)c2c1c(C)nn2C (stereo unspecified),66% (inactive)
11,CSc1ccc(CCNC(=O)Cn2nc(C)n3c(cc4sccc43)c2=O)cc1,88% (inactive)
12,COc1cc(NC(=O)CSc2ccc(-c3sc(-c4ccccc4)nc3C)nn2)cc(OC)c1,19% (active)
13,CC(C)c1ccc(NC(=O)CS(=O)(=O)c2cccc3nsnc23)cc1,78% (inactive)
14,Cc1ccccc1OCc1ccc(-c2nc(C#N)c(NCCCN(C)C)o2)o1,59% (inactive)
15,Cc1cccc(Nc2nc3nonc3nc2N/N=C\c2cccs2)c1C,69% (inactive)
16,CCCCOc1ccc(C2c3c(-c4ccccc4O)n[nH]c3C(=O)N2Cc2ccncc2)cc1OC (stereo unspecified),61% (inactive)
17,Cc1cccc(OCC(=O)OC2CCN(C)CC2)c1,100% (inactive)
18,COc1ccc(CNC(=O)c2cc(=O)c3cc(C)ccc3o2)cc1,45% (active)
19,COc1cccc(-c2cc(C(=O)Nc3cccnc3Cl)no2)c1,61% (inactive)
20,CCCCN(CCCC)CCNC(=O)Cn1nc(CC)n2c(cc3sc(C)cc32)c1=O,85% (inactive)
21,O=C(NCCc1ccc(Cl)cc1)C1COc2ccccc2C1 (stereo unspecified),69% (inactive)

row,SMILES,survival
1,Cc1ccc(NC(=O)CSc2nncn3c2cc2sccc23)cc1F,61% (inactive)
2,COc1cc2ccccc2cc1C(=O)Nc1ccc2oc(-c3cc(Br)ccc3Cl)nc2c1,75% (inactive)
3,Cc1ccc(NC(=O)c2cc(-c3cccs3)on2)cc1C,45% (active)
4,CC(C)CC(=O)Nc1ccc(Cl)c(-c2nc3ccccc3[nH]2)c1,39% (active)
5,COc1ccc(CCNC(=O)CCCn2c(=O)c3ccccc3n(CC(=O)Nc3cc(Cl)ccc3C)c2=O)cc1OC,69% (inactive)
6,COc1ccccc1N1CCN(S(=O)(=O)c2ccc(S(=O)(=O)NC3CCCC3)cc2)CC1,55% (active)
7,Cc1cc(=O)[nH]c2nnc(SCC(N)=O)n12,69% (inactive)
8,COCCCNC(=O)C(=O)Nc1c2c(nn1-c1cccc(Cl)c1)CSC2,79% (inactive)
9,Cc1c(F)cccc1NC(=O)C1CCCN1S(=O)(=O)c1ccc(F)cc1 (stereo unspecified),72% (inactive)
10,Cc1ccc(C)c(N/C=C(\C#N)c2nc3ccccc3o2)c1,95% (inactive)
11,Cc1cccc(OCc2ccc(-c3nc(C#N)c(N4CCC(C(N)=O)CC4)o3)o2)c1,80% (inactive)
12,COCCn1c(C)cc(O)c(C(c2cccc(F)c2)N2CCN(c3ccccc3)CC2)c1=O (stereo unspecified),93% (inactive)
13,Cc1cc(OCC(=O)NC(Cc2c[nH]c3ccccc23)C(=O)O)ccc1Cl (stereo unspecified),53% (inactive)
14,COc1ccc(NC(=O)Cn2nnc(C(=O)NCc3ccc4c(c3)OCO4)c2N)cc1,76% (inactive)
15,COc1ccccc1C(=O)CC1(O)C(=O)N(CC(N)=O)c2ccccc21 (stereo unspecified),61% (inactive)
16,COc1ccc2nc(SC)nc(C)c2c1,67% (inactive)
17,CCC1=Nc2cc(C(=O)NC3CCCC3)ccc2Sc2ccc(Br)cc21,44% (active)
18,O=C(O)c1cccc(N=C2NC(=O)C(CO)(CO)S2)c1,89% (inactive)
19,Cc1ccc2cccc(NC(=O)c3ccc(-c4ccc(Br)cc4)o3)c2n1,59% (active)

# From PubChem BioAssay AID463173 (ICCB-Longwood Screening Facility, Harvard Medical School, 2010)
